Assay outcomes from PubChem.
CYP2C9 inh – blocks human cytochrome P450 2C9; CYP2C9 Supersomes, luciferin-H conversion, luminescence; inhibition, % at 5 µM; 96,000 compounds, 20% hits; AID 777;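 active means blocking of liver enzyme CYP2C9 beyond about 50% at 5 µM, limit read from the data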
CYP2C9 activ – CYP2C9 (human) activation; 96,000 compounds, 1.4% hits; AID 1024; activation factor at 5 µM; P11712; recombinant CYP2C9, luciferin-H conversion, luminescence; hits give high values; factor 1 = untreated enzyme, 0 = blocked;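 active means activation factor of 2 or more for CYP2C9 at a 5 µM dose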;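 further: 0 = sulfaphenazole-blocked wells and 1 = vehicle-only wells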
CYP2C19 inhib – blocks human cytochrome P450 2C19; 96,000 compounds, 21% hits; P33261; CYP2C19 Supersomes, luciferin-H EGE luminescence, 30 min; AID 778; inhibition, % at 5 µM;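 active means CYP2C19 inhibition above a set limit at 5 µM in the primary screen, cut at about 50% in these data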;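 further: plate controls were negative control wells for no effect and 2.5 mM tranylcypromine positive control for full effect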
Target sequence (P33261 whole entry, looked up): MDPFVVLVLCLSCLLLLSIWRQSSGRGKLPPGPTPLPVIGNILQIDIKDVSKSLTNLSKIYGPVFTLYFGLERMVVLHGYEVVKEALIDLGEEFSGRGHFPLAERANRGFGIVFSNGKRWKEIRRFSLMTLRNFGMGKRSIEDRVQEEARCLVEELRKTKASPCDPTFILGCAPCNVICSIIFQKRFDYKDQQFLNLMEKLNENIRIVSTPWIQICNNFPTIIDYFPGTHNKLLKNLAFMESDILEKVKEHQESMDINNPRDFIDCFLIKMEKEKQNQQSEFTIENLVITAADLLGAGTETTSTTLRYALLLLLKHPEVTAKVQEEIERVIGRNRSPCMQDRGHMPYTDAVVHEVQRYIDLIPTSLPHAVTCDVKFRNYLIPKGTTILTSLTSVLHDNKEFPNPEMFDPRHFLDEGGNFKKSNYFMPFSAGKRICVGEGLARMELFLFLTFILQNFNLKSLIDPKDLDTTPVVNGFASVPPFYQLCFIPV
Cav32 inh – human Cav3.2 channel inhibition, primary screen | Cav3.2-expressing cells, Fluo-4 calcium fluorescence FDSS; hits give low values | B-score at 10 µM | 100,000 compounds, 4% hits;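 active means single-dose well whose peak fluorescence ratio is a statistical outlier from its plate by either plate-standardised score or position-corrected B-score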
CYP2C19 activ – cytochrome P450 2C19 (human) activation; P33261; recombinant CYP2C19, luciferin-H EGE luminescence; hits give high values; 0 = fully inhibited enzyme, 1 = untreated enzyme; activation factor at 5 µM; 96,000 tested, under 10 active; AID 1025;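 active means activation factor of at least 2 at 5 µM in the primary screen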;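 further: 0 = wells with 2.5 mM tranylcypromine and 1 = vehicle-only wells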
* marks the source's active call; other numbers are inactive results; x = no result shown. A selection: hits, their analogues and other compounds. The true share with any hit is near 27%.

SMILES	CYP2C9 inh	CYP2C9 activ	CYP2C19 inhib	Cav32 inh	CYP2C19 activ
O=C(OCC(F)(F)F)c1cccc(COc2ccc3ccccc3c2)c1	55.7*	0.4	52.1*	-1.57	0.5
COC(=O)c1sc(NC(=O)c2ccc(Cn3cc(Cl)cn3)o2)c(C#N)c1C	74.9*	0.3	46.9	-3.73*	0.5
CCc1ccccc1N1CC(C(=O)O)CC1=O (stereo not given)	-17.7	1.2	-12.9	-0.329	1.1
COC(=O)C1=C(COc2ccccc2)NC(=O)NC1c1ccc2ccccc2c1 (stereo not given)	x	x	x	-0.0209	x
Cc1ccc([N+](=O)[O-])cc1NC(=O)c1ccc(C(C)(C)C)cc1	-45.6	1.5	16.9	-2.26	0.8
N#Cc1ccc(CSc2nnc(-c3ccccn3)n2-c2ccccc2)cc1	43.2	0.6	78.1*	1.28	0.2
CC(C)(CO)NC(=O)CCCOc1ccc(Cl)cc1Cl	21.6	0.8	55.1*	-0.0561	0.4
CCC(=O)c1ccc(N2CCN(C(=O)COc3ccc(F)cc3)CC2)c(F)c1	27.5	0.7	34.4	-0.618	0.7
O=C(COc1ccccc1)Nc1nccs1	x	x	x	0.325	x
CCOc1ccc2nc(NC(=O)C3CCCN(S(=O)(=O)c4c(C)noc4C)C3)sc2c1 (stereo not given)	x	x	x	-0.323	x
CCCCn1c(NC(=O)C2CCCCC2)nc2ccccc21	-12.4	1.1	17.5	-3.43	0.8
Cc1ccc(C(C(=O)NCCc2ccccc2)N(C(=O)c2csnn2)C2CC2)o1 (stereo not given)	22.8	0.8	40.4	1.62	0.6
Cc1ccc(/C=C(/C#N)c2nc(CCN3C(=O)c4ccccc4C3=O)cs2)cc1	51.4*	0.5	52.9*	-0.0856	0.5
COc1cccc(-c2nc(CSCC(=O)N3CCc4ccccc43)c(C)o2)c1	-2.7	1	2.4	-1.63	1
CCCCCn1c(C(Cc2ccccc2)NC(C)=O)nc2ccccc21 (stereo not given)	22.6	0.8	73.6*	-0.313	0.3
CCOC(=O)Cc1csc(NC(=O)c2c(-c3ccccc3)noc2C)n1	83.0*	0.2	82.0*	0.0809	0.2
Oc1ccc(Br)cc1-c1nc2cnccn2c1NC1CCCC1	49.5	0.5	39.9	-2.79	0.6
Cc1sc2nc(C3CC3)nc(SCC(=O)N3CCc4ccccc4C3)c2c1C	84.9*	0.2	64.6*	x	0.4
Cc1ccc(CSc2nnc(-c3ccc(S(=O)(=O)N4CCCC4)cc3)o2)cc1	21.1	0.8	4.3	0.119	1
COc1ccc(C(=O)SC2=NCCS2)cc1OC	-109.1	2.1*	24.7	-0.773	0.8
COc1ccc(OCc2nc3ccccc3[nH]2)cc1	24.4	0.8	49.0	1.15	0.5
Cc1cc(NC(=O)C2COc3ccccc3O2)no1 (stereo not given)	38.4	0.6	60.6*	0.678	0.4
Cc1c(C(=O)NCCC2=CCCCC2)oc2ccc(S(=O)(=O)N3CCC4(CC3)OCCO4)cc12	37.5	0.6	18.4	-5.56*	0.8
COC(=O)c1c(S(=O)(=O)NCc2ccccc2)sc(C(=O)O)c1C	61.6*	0.4	-10.7	0.0342	1.1
CCOC(=O)COc1ccc(Br)cc1C1NC(=O)NC(C)=C1C(=O)NCc1ccccc1 (stereo not given)	82.7*	0.2	-0.2	-0.0228	1
SMILES	CYP2C9 inh	CYP2C9 activ	CYP2C19 inhib	Cav32 inh	CYP2C19 activ
CO/N=C(/CS(=O)Cc1ccc(Cl)cc1)c1ccc(Cl)cc1 (stereo not given)	56.5*	0.4	96.0*	-2.26	0
Cc1nc(NCc2ccco2)nc2c1C(=O)CC(C)C2 (stereo not given)	21.2	0.8	3.0	0.586	1
O=C(CO/N=C/c1ccccc1)N1c2ccccc2Oc2ccccc21	x	x	x	-0.783	x
C/C(Cn1nnc([N+](=O)[O-])n1)=N\NC(=O)c1cccc(Cl)c1	6.5	0.9	5.6	-0.0696	0.9
Nc1c(-c2ccccc2Cl)cnn1-c1cccc([N+](=O)[O-])c1	-55.4	1.6	17.6	-2.51	0.8
CCOC(=O)C1=C(N)c2ccccc2CC1C(C)C (stereo not given)	81.0*	0.2	95.8*	x	0
Cc1ccc(NC2=C(Cl)C(=O)OC2OC(=O)c2ccco2)cc1 (stereo not given)	90.8*	0.1	50.5*	-0.412	0.5
c1ccc(-n2nnc3cnccc32)cc1	0.2	1	14.3	0.741	0.9
Cc1c(N=Cc2ccncc2)c(=O)n(-c2ccccc2)n1C	-12.7	1.1	65.5*	0.148	0.3
